# Compound activity as filed in PubChem BioAssay.
# Shiga toxin inh – inhibitors of Shiga toxin in Vero cells; inhibition, % at 38.7 µM; 290,000 tested, 9.2% active; Vero cells, Shiga toxin protein synthesis inhibition reporter; in the data active = inhibition mostly above about 28%, no sharp cut-off; inactive = mostly below about 43%; note: 0% is about no effect
# CHX counter – counter-screen hit for Shiga toxin inhibitors, cycloheximide. cell reporter, cycloheximide protein synthesis inhibition counterscreen. max response, %. 300,000 tested, 12% active. AID 2314; in the data active = max response mostly above about 13%, no sharp cut-off; inactive = mostly below about 14%; note: read at 38.3 µM for the half of the compounds with a filed dose; 0% is about no effect
# AMA1 RON2 block – AMA1-RON2 (P. falciparum) interaction inhibition | AlphaScreen AMA1-biotinylated RON2 peptide binding | Potency, µM (titrated, usually from 58.2 µM), without a hit: at the top dose activity change, negative = inhibition, actives largely listed as inhibitors | 360,000 tested, 0.2% active; active = well fitted inhibition curve with a large enough effect; inconclusive = small, poorly fitted or top-dose-only effect; inactive = no such curve, though single readings can be large or run the other way;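 note: potency is the fitted concentration of half-maximal effect; 0% = vehicle wells and -100% = peptide control; nearly all actives have a fitted effect of over 45% in size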
#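 AMA1 (3D7) with his tag at 25 nM final met compounds first, then biotinylated RON2 peptide at 25 nM; detection used donor plus acceptor beads, 10 µg/mL apiece, read by AlphaScreen after 30 min at room temperature.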
# LASV entry inh – inhibitors of Lassa virus binding or cell entry | Lassa virus pseudotype entry inhibition, cell reporter | Potency, µM (top dose mostly 37.9 µM), without a hit: at the top dose activity change, negative = inhibition, actives largely listed as inhibitors | 300,000 tested, 1.2% active; calls by dose curve; tested in HEK293 cells; note: potency is the fitted concentration of half-maximal effect; % is set by controls: 0 for no effect and ±100 for the full control effect; nearly all actives have a fitted effect of over 50% in size
# Marburg entry inh – blocks Marburg virus binding to or entry into cells. AID 540276. Potency, µM (highest dose often 37.8 µM), for the others: top-dose activity change, negative = inhibition, actives largely listed as inhibitors. 300,000 tested, 1.8% active. Marburg virus pseudotyped entry inhibition, cell reporter; calls by dose curve; tested in HEK293 cells; note: potency is the fitted concentration of half-maximal effect; % is set by controls: 0 for no effect and ±100 for the full control effect
# Active calls of the source: *; ? = inconclusive; . = no result given; + = active, no number; [ ] = dose if it differs, or a comment. Many of the other results were omitted from the sample, so hits are more common in it than they were.
SMILES,Shiga toxin inh,CHX counter,AMA1 RON2 block,LASV entry inh,Marburg entry inh
O=C(Nc1ccccc1Cl)c1cccc(NC(=O)C2CCCC2)c1,2,12*,-2%,.,.
CCOC(=O)c1cnc2ccc(C)cc2c1Sc1ccc(F)cc1,67*,43*,24%,-8%,5%[46.1 µM]
Cc1ccc(OCCN(C)C(=O)C2CCC(=O)N(CCCN3CCCC3=O)C2)cc1 (stereo unspecified),-3,-2,1%,0%[46.1 µM],-11%[46.1 µM]
COc1cc(C(=O)NCC(=O)N/N=C/c2cccc(OC(=O)c3ccco3)c2)cc(OC)c1OC,56,15*,8%,.,.
Cc1cccc(C)c1NC(=O)CN1CCc2ccccc2C1,.,.,-3%,.,.
COc1ccc(/C=C/c2nc(N)nc(-c3ccccc3O)n2)cc1OC,4,15*,-20%,?,?
O=C(Nc1ccc2c(c1)OCO2)NC1(C(F)(F)F)Oc2ccccc2O1,66,30,-15%,-4%,20%
CC(=O)N1Cc2cc(C(=O)NCC(F)(F)F)nc(-c3cccc(-c4cc5ccccc5o4)c3)c2[C@H]1CCO,.,.,4%,.,.
C=CCOn1c(=O)c(-c2ccc(F)cc2)[n+]([O-])c2ccccc21,7,-1,8%,.,.
O=C1CC(c2ccc3c(c2)OCCO3)Oc2ccccc21 (stereo unspecified),80*,52*,7%,.,.
C/C(CC(=O)Nc1ccc2ccccc2c1)=N\NC(=O)c1cnccn1,52*,29*,60%,-10%,14%
CC(=O)Nc1c(N)[nH]c(=O)n(C)c1=O,-8,-5,.,.,.
Nc1nc(N)nc(-c2ccc(Cl)cc2)n1,25,29*,-4%,8%,15%
O=C(Nc1cccc(C(=O)O)c1)Nc1ccccc1Cl,98*,31*,-2%,4µM*,8.9µM*
CCCCNC(=S)N/N=C/c1ccc(C)s1,61*,50*,22%,-17%,1%
CCn1nnnc1SCC(=O)c1cccc(OC)c1,14,19*,0%,1%,?
[O-][n+]1c2ccc3nonc3c2nn1-c1ccccc1Cl,-7,1,7%,-13%,-29%
O=C(O)c1ccccn1,.,.,-40%,.,.
Cc1cc(=O)[nH]c(N/N=C/C2=C(N3CCOCC3)C(=C\c3ccc(Cl)cc3)/CC2)n1,6,7,-7%[2.32 µM],10%,?
COc1ccc(S(=O)(=O)Nc2cc3c4c(c2)CCN4C(=O)CC3)cc1C,.,.,0%,-7%,-2%[46.1 µM]
Cc1ccc(COc2cccc(/C=N/NC(=O)c3nnn(-c4nonc4N)c3C)c2)cc1,39,15*,5%,.,.
CC1CCN(S(=O)(=O)c2ccc3c(c2)N(CC(=O)Nc2ccc(F)c(Cl)c2)C(=O)CO3)CC1,.,.,.,-3%[46.1 µM],.
ClCc1nnc(-c2cc3c(s2)CCCC3)o1,67*,50*,11%,-3%[46.1 µM],16%[46.1 µM]
O=C(Cc1ccc2c(c1)CCCC2)Nc1ccc2ccccc2c1,+,43*,6%,?,-11%
CC1=C(C(=O)Nc2cccnc2)C(c2ccc(F)cc2)n2nc(SCc3ccccc3)nc2N1 (stereo unspecified),.,.,.,1%[46.1 µM],20%[46.1 µM]
SMILES,Shiga toxin inh,CHX counter,AMA1 RON2 block,LASV entry inh,Marburg entry inh
O=C(Nc1ccc2c(c1)CCC2)c1cccc(F)c1,113*,75*,-13%[11.6 µM],?,?
Cc1ccc(Nc2nnc(SCC(=O)NCCN3C(=O)CSC3=O)s2)cc1,31,13*,-3%,?,-3%
CCOc1ccc(NC(=O)c2cnsn2)cc1,55*,30*,60%,?,8.9µM*
CS(=O)(=O)/C(C#N)=C\c1cnc(S(=O)(=O)c2ccccc2)s1,36,31*,.,.,.
O=S(=O)(NCc1ccccn1)c1ccccc1,20,-5,38%,-2%,17%
CC(=O)N1c2ccc(S(=O)(=O)NCC3CCC(C(=O)NCc4ccco4)CC3)cc2CC1C (stereo unspecified),13,8,-10%,6%[46.1 µM],-17%[46.1 µM]
O=[N+]([O-])c1ccc(-c2nc(NCc3cccnc3)c3ccccc3n2)cc1,53*,23*,2%,.,.
CC12CCC(=O)C=C1C(F)CC1C2C(O)CC2(C)C1CCC2(O)C(=O)CO (stereo unspecified),.,.,20%,5%[46.1 µM],-1%[46.1 µM]
COc1ccccc1OCC(=O)N/N=C1\CCc2ccccc21,92*,38*,0%,?,-13%
CCOc1ccc2nc(SCC(=O)c3ccc(Cl)s3)sc2c1,-2,0,57%,12%,14%
Cc1ccccc1OCc1ccc(-c2nc(C#N)c(NCCCN(C)C)o2)o1,.,.,.,1%[46.1 µM],?
Cc1ccc(N2C(=O)C(CC(=O)Nc3cccc(F)c3)N(C3CC3)C2=O)cc1 (stereo unspecified),5,18*,3%,.,.
NC(=O)c1ccc(-c2ccccc2F)cc1,41*,17*,-2%,.,.
Cc1ccc(S(=O)(=O)Nc2nc3ccccc3s2)cc1,-11,-4,-5%,?,-3%
O=C(COc1ccc2ccccc2c1Br)Nc1ccncc1,74*,28*,18%,?,?
Cn1cnc(Sc2ncnc3nc[nH]c23)c1[N+](=O)[O-],7,7,28%,.,.
CC(=O)c1cnc(Nc2cccc(Cl)c2Cl)s1,81*,37*,4%,.,8%[46.1 µM]
CC(=O)c1cc(NC(=O)c2ccc(C)cc2)c(=O)oc1/C=C/N(C)C,52*,48*,-11%,?,9%
O=C(Nc1ccc2ccccc2c1)c1onc2c1CCCC2,64*,28*,21%,5.6µM*,-25%
Cc1cccc(-c2cccc(NC(=O)C3CCCN(C(=O)c4cccnc4)C3)c2)c1 (stereo unspecified),-4,2,-6%,.,.
Cc1ccsc1/C=C1/SC(=O)N(CC(=O)N2CCOCC2)C1=O,70,25*,-3%,24%,?
CCCCn1c(N)c(N(CCOC)C(=O)c2ccc(S(=O)(=O)N3CCCCCC3)cc2)c(=O)[nH]c1=O,.,.,0%,-1%,-5%
Cc1cccc(-c2nc(CNC(=O)c3ccco3)cs2)c1,106*,42*,9%,-5%[46.1 µM],-11%[46.1 µM]
CC(=O)Nc1nnc(CSCc2ccccc2F)s1,28,23*,5%,-7%[46.1 µM],?
O=C(Nc1ccon1)c1ccc(OC2CCCC2)cc1,92*,64*,-3%,?,?
SMILES,Shiga toxin inh,CHX counter,AMA1 RON2 block,LASV entry inh,Marburg entry inh
C1CNC(C23CC4CC(CC(C4)C2)C3)=N1,56*,25,9%,8%[46.1 µM],7%[46.1 µM]
Cc1ccccc1OCCNC(=O)c1ccco1,97*,36*,0%,16%,13%[46.1 µM]
CCOC(=O)c1c(C)[nH]c(C)c1S(=O)(=O)NCc1cc(C)ccc1C,-2,2,-2%,.,.
Cc1ccc(S(=O)(=O)NCCS(=O)(=O)N2CCN(c3ccccc3)CC2)cc1,-6,6,0%,-1%[46.1 µM],.
COc1cc(C(=O)O/N=C(\N)c2ccncc2)cc(OC)c1OC,16,-3,12%,-24%,-2%
O=C(COc1ccccc1O)Nc1ccccc1Cl,93*,71*,12%,0%,-19%[46.1 µM]
Fc1ccccc1NC(=S)NCCc1cccc(Cl)c1,78*,40*,17%,-1%[46.1 µM],-20%[46.1 µM]
Cc1ccc(Nc2c(N)c(=O)oc3ccccc23)cc1,57*,22*,-9%,?,?
Cc1ccc(-c2cn(-c3ccccc3)c3[n+]2CCCS3)cc1,32,-3,6%,?,?
Cc1cccc(Nc2nc(C)cc(C)n2)c1,24*,15*,0%,.,.
O=c1[nH]c2ccc(S(=O)(=O)N3CCN(S(=O)(=O)c4c(F)cccc4F)CC3)cc2[nH]c1=O,-2,-3,.,.,.
O=C(O)c1ccccc1N/N=C/C1=C(N2CCOCC2)C(=C\c2ccccc2)/CC1,59*,15,-13%,-9%,27%[46.1 µM]
O=C(NCCOc1ccccc1Cl)C(=O)c1c[nH]c2ccccc12,34,12,-7%,17%,18%
